Bioassay records (PubChem)
Rows were chosen to be rich in hits. Some 1.8% of all compounds tested hit in one or more screens of this group.
LYPLA1 counter: blocks human lysophospholipase 1, a PME1 counter-screen. O75608. recombinant LYPLA1, FP-Rh probe fluorescence polarization. inhibition, % at 5.9 µM. 0.16% of 320,000 active;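 active = inhibition above the mean of all tested compounds plus 3 SD, set per campaign, cut at about 14% in these data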;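 also: inhibitors block serine hydrolase probe labeling of LYPLA1 so polarization falls; 0% = enzyme with DMSO and 100% = wells lacking LYPLA1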
GSTO1 counter: blocks human GSTO1 in RBBP9 counter-screen; inhibition, % at 5.96 µM; P78417; recombinant GSTO1, activity-based probe fluorescence polarization; 1.1% of 300,000 active; AID 1974;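 active = inhibition above the campaign mean inhibition plus 3 SD, cut at about 35% in these data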;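 also: 0% = GSTO1-1 with DMSO and 100% = wells lacking GSTO1-1 enzyme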
LYPLA2 counter: counter-screen for PME1 inhibitors: inhibitors of human LYPLA2 | O95372 | recombinant LYPLA2, FP-Rh probe fluorescence polarization | inhibition, % at 5.9 µM | 0.38% of 320,000 active | AID 2177;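 active = inhibition above the screen-wide mean plus 3 SD, limit set per campaign, cut at about 26% in these data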;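 also: 0% = LYPLA2 with DMSO and 100% = wells lacking LYPLA2 enzyme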
PAD4 FP inh: blocks human protein arginine deiminase 4; Q9UM07; recombinant PAD4, RCA probe fluorescence polarization; inhibition, % at 6.36 µM; 0.41% of 330,000 active;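 active = percent inhibition above a cutoff equal to the mean of all tested compounds plus 3 SD, cut at about 15% in these data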;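 also: 0% = PAD4 with RCA probe and DMSO and 100% = probe without PAD4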
PME-1 inh: blocks human protein phosphatase methylesterase 1; 0.53% of 320,000 active; Q9Y570; inhibition, % at 5.9 µM; recombinant PME-1, FP-Rh probe fluorescence polarization;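 active = inhibition above the campaign mean of all compounds plus 3 SD, cut at about 26% in these data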;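 also: competitive labeling of PME-1 active site by serine hydrolase directed probe; 0% = PME-1 with DMSO and 100% = wells lacking PME-1 enzyme; inhibitors block probe labeling so polarization falls and inhibition rises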
Target sequence (Q9Y570 whole entry, looked up): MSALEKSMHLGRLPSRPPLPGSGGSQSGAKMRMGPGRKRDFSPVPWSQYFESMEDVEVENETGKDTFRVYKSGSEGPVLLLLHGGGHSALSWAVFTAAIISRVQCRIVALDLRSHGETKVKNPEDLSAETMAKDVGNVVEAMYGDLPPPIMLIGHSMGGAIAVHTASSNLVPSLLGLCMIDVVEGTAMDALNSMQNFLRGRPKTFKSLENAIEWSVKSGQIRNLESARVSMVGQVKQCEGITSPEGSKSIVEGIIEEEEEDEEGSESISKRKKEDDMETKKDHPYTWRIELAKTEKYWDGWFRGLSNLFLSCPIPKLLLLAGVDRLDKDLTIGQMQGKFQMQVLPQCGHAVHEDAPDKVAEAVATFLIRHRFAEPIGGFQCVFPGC
Fam108B counter: counter-screen for RBBP9 inhibitors: inhibitors of mouse Fam108B. inhibition, % at 9.51 µM. recombinant Fam108B, FP-Rh probe fluorescence polarization. AID 1947. 0.33% of 300,000 active;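 active = inhibition above the screen mean inhibition plus 3 SD, computed separately per campaign, cut at about 18% in these data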;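 also: inhibitors lower polarization as less probe binds the enzyme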
GSTO1 confirm: GSTO1 (human) inhibition, confirmation; 54% of 2,400 active; AID 2176; recombinant GSTO1, probe fluorescence polarization; shares compounds with GSTO1 counter; inhibition, % at 5.96 µM;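 active = inhibition above the primary screen's cutoff, its mean inhibition plus 3 SD, cut at about 35% in these data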;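 also: loss of polarization as inhibitors block binding of rhodamine sulfonate ester activity probe; 0% = GSTO1 with DMSO and 100% = wells lacking GSTO1 enzyme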
GSTO1 ABPP inh: blocks recombinant human glutathione S-transferase omega 1; shares compounds with GSTO1 counter; recombinant GSTO1, gel ABPP SE-Rh probe fluorescence; inhibition, % at 1 µM; 30% of 130 active; AID 463110;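 active = inhibition of the enzyme GSTO1 above about 75%, limit read from the data; inactive = inhibition below that limit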
* marks the source's active call; other numbers are inactive results.

`Cc1nnc(NC(=O)c2cc(-c3ccco3)nc3ccccc23)s1` gave LYPLA1 counter -4.5, GSTO1 counter 39.8*, LYPLA2 counter -7.2, PAD4 FP inh -8.4, PME-1 inh -16.2, Fam108B counter 10.7 and GSTO1 confirm 10.5.
`CCOC(=O)NC1(NCc2ccccc2)Oc2ccccc2O1` gave LYPLA1 counter 0.9, GSTO1 counter 60.7*, LYPLA2 counter -2.8, PAD4 FP inh -2.9, PME-1 inh 4.8, Fam108B counter -0.3 and GSTO1 confirm 5.4.
For Cc1ccc(N=Cc2ccc[nH]2)c(O)c1 the results were LYPLA1 counter -1.7, GSTO1 counter 37.6*, LYPLA2 counter -2.0, PAD4 FP inh -17.9, PME-1 inh 7.3, Fam108B counter 5.0 and GSTO1 confirm 1.8.
Screening COCc1[nH][nH]c(=O)c1/C=N/N1CCOCC1 returned LYPLA1 counter -2.0, GSTO1 counter 38.3*, LYPLA2 counter -8.4, PAD4 FP inh -8.1, PME-1 inh 4.1, Fam108B counter 3.6 and GSTO1 confirm 5.8.
c1ccc(COCCC2CO2)cc1 (stereo not given) was read as LYPLA1 counter -1.4, GSTO1 counter 61.1*, LYPLA2 counter -5.7, PAD4 FP inh 0.1, PME-1 inh -4.5, Fam108B counter -1.1, GSTO1 confirm 72.2* and GSTO1 ABPP inh 59.0.
For Cc1ccc2c(CC(=O)Nc3ccc(F)c(S(=O)(=O)N4CCOCC4)c3)coc2c1 the results were LYPLA1 counter -11.3, LYPLA2 counter -10.8, PAD4 FP inh -0.4 and PME-1 inh -5.8.
Screening COc1cc(C(=O)NNC(=O)c2ccccc2Br)ccc1OCC(=O)N1CCOCC1 returned LYPLA1 counter -0.6, GSTO1 counter 1.3, LYPLA2 counter 0.3, PAD4 FP inh 0.8, PME-1 inh 2.6 and Fam108B counter -1.5.
Screening N#Cc1cccc(S(=O)(=O)NCCOc2ccccc2F)c1 returned LYPLA1 counter 0.1, LYPLA2 counter 2.9, PAD4 FP inh -6.3 and PME-1 inh -0.7.
CN(C)c1nc(Cl)nc(N(C#N)CCOc2ccccc2)n1 was read as LYPLA1 counter -1.6, GSTO1 counter 44.1*, LYPLA2 counter 4.6, PAD4 FP inh -0.6, PME-1 inh 0.0, Fam108B counter -1.0 and GSTO1 confirm 69.0*.
Screening COCC(=O)N(Cc1nc2ccccc2c(=O)[nH]1)Cc1cccs1 returned LYPLA1 counter 1.5, GSTO1 counter -0.2, LYPLA2 counter 1.5, PAD4 FP inh -1.8, PME-1 inh -2.5 and Fam108B counter 3.7.
Screening COc1ccc(OC)c2c(C)cc(N3CCN(C(=O)c4ccc(Cl)cc4)CC3)nc12 returned LYPLA1 counter -1.2, GSTO1 counter 5.6, LYPLA2 counter 3.8, PAD4 FP inh -8.0, PME-1 inh -1.5 and Fam108B counter 5.7.
COC(=O)CCCC1=CC2=CC(=O)C(C)(OC(=O)c3cccs3)C(=O)C2=CN1Cc1ccccc1 (stereo not given) was read as LYPLA1 counter 3.0, GSTO1 counter 7.3, LYPLA2 counter 1.1, PAD4 FP inh -9.1, PME-1 inh 3.5 and Fam108B counter 3.0.
For O=C(NCC1CCCN1S(=O)(=O)c1cccs1)c1ccc([N+](=O)[O-])cc1 (stereo not given) the results were LYPLA1 counter 1.4, GSTO1 counter -8.6, LYPLA2 counter 6.3, PAD4 FP inh -0.8, PME-1 inh 1.8 and Fam108B counter 2.3.
Screening O=c1ccc2cc(S(=O)(=O)N3CCOCC3)ccc2o1 returned LYPLA1 counter -1.4, GSTO1 counter 42.1*, LYPLA2 counter 0.8, PAD4 FP inh 2.6, PME-1 inh 0.8, Fam108B counter 0.4 and GSTO1 confirm 1.3.
Screening COc1ccc(N(Cc2cc(=O)[nH]c3ccccc23)C(=O)CCl)cc1 returned LYPLA1 counter -4.5, GSTO1 counter 79.1*, LYPLA2 counter -6.0, PAD4 FP inh 5.9, PME-1 inh -0.5, Fam108B counter -3.0, GSTO1 confirm 94.5* and GSTO1 ABPP inh 44.0.
